Results on eight compounds are retold here after PubChem BioAssay (NCI).

Some test systems named below: NCI-H23 lung; NCI-H322M lung; HOP-62 NSCLC; NCI-H460 lung; HOP-92 NSCLC; NCI-H522 lung; A549/ATCC NSCLC; 786-0 renal; COLO 205 colon; DU-145 prostate; K-562 leukemia; MALME-3M melanoma; MDA-MB-231 breast; RXF 393 renal; SF-268 CNS; SF-295 CNS; SF-539 CNS; UACC-257 melanoma; M14 melanoma; HCT-15 colon.
Common to all, as to assay: NCI-60 one-dose screen, 48 h (100 = growth as untreated, 0 = no growth, -100 = all killed)
Common to all, as to details: 10 µM unless noted

SMILES strings stand for the structures. About 83,000 compounds went through this panel and 20% of them were active in at least one assay; those are over-represented in the sample as a whole.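 Activity criterion: percent growth below 10, measured after cells in 96-well plates were exposed to a single compound concentration for 48 hours.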 Values without a mark were called inactive. Activity calls are given as the source filed them.

In the case of `CC(=S)NC(=O)C(=O)/C=C1/NC(=O)C(=O)S1`, the growth with NCI-H23 lung is 97.4%; with NCI-H322M lung it was 105%; with HOP-62 NSCLC, 100%; in the test on NCI-H460 lung, 107%; in the test on HOP-92 NSCLC it was 96.5%; with NCI-H522 lung, 105%. In addition, the growth in the test with A549/ATCC NSCLC is 111%; in the test on 786-0 renal it was 103%; in the test with COLO 205 colon it was 124%; in the test on DU-145 prostate, 111%; in the test on K-562 leukemia, 110%; in the test with MALME-3M melanoma, 107%. The growth is 103% with MDA-MB-231 breast; 110% in the test on RXF 393 renal; 100% in the test on SF-268 CNS; 101% with SF-295 CNS; 102% in the test on SF-539 CNS; 108% in the test on UACC-257 melanoma. Besides, the growth with M14 melanoma is 106%; with HCT-15 colon, 102%.

As for `CC1=NCC2NC(=O)NC(C)=C12` (stereo not given), the growth is 103% in the test on NCI-H23 lung; 94.7% in the test with NCI-H322M lung; 97.9% in the test with HOP-62 NSCLC; 101% in the test on NCI-H460 lung; 87.7% in the test with HOP-92 NSCLC; 96.5% with NCI-H522 lung. For the same compound, the growth in the test on A549/ATCC NSCLC is 105%; in the test with 786-0 renal, 96.9%; with COLO 205 colon, 108%; with DU-145 prostate, 104%; with K-562 leukemia, 110%; in the test with MALME-3M melanoma it was 96%. For the same compound, the growth with MDA-MB-231 breast is 95%; in the test on RXF 393 renal, 101%; in the test with SF-268 CNS, 96.1%; in the test with SF-295 CNS it was 103%; in the test on SF-539 CNS, 95.8%; with UACC-257 melanoma it was 105%. Moreover, the figures for the growth with M14 melanoma and with HCT-15 colon were 98.5% and 103%, respectively.

As to `COc1cc(/C=C2\CCC/C(=C\c3cc(CN4CCOCC4)c(O)c(OC)c3)C2=O)cc(CN2CCOCC2)c1O`, the growth with NCI-H23 lung was 21.4%; in the test on NCI-H322M lung, 46.4%; with HOP-62 NSCLC, 46.6%; in the test on NCI-H460 lung, 11.6%; with HOP-92 NSCLC, 36.8%; in the test on NCI-H522 lung it was 34.4%. The growth in the test on A549/ATCC NSCLC was 35.8%; in the test on 786-0 renal, 57.8%; in the test on COLO 205 colon, 45.2%; in the test on DU-145 prostate, 14.9%; with K-562 leukemia it was 15.3%; with MALME-3M melanoma, 46.3%. Further, the growth is 26.2% with MDA-MB-231 breast; 6.08% (active) in the test with RXF 393 renal; 42.3% with SF-268 CNS; 59.6% in the test on SF-295 CNS; 32% with SF-539 CNS; 64.7% with UACC-257 melanoma. Besides, the growth with M14 melanoma is 36.7%; with HCT-15 colon, 21.9%.

As to `CCN1C(=O)N(CC)C2Nn3c(s/c(=C\c4ccccc4F)c3=O)=NC21` (stereo not given), the growth is 41.8% in the test with NCI-H23 lung; 59.4% with NCI-H322M lung; 59.3% in the test with HOP-62 NSCLC; 21.6% with NCI-H460 lung; 67.5% with HOP-92 NSCLC; 27.5% with NCI-H522 lung. The growth with A549/ATCC NSCLC was 31.6%; with 786-0 renal, 49.3%; in the test with COLO 205 colon, 7.99% (active); in the test with DU-145 prostate, 37.4%; with K-562 leukemia, 15.9%; in the test on MALME-3M melanoma, 78.4%. Further, the growth in the test with MDA-MB-231 breast is 35.1%; in the test on RXF 393 renal, 36.7%; in the test on SF-268 CNS, 54.9%; in the test with SF-295 CNS, 14.9%; in the test with SF-539 CNS it was 11.6%; in the test with UACC-257 melanoma, 65.2%. Moreover, the results for the growth with M14 melanoma and in the test with HCT-15 colon were 23.3% and 26.5%, respectively.

Turning to `CN1CCN(Cc2ccc(NC(=O)c3[nH]ncc3Nc3cc(OC4CCCC4)ncn3)cc2)CC1`, the growth with NCI-H23 lung was 45.8%; in the test on NCI-H322M lung it was 45.9%; in the test with HOP-62 NSCLC it was 55.4%; in the test on NCI-H460 lung, 22.2%; in the test on HOP-92 NSCLC, 14.9%; in the test with NCI-H522 lung, 26.2%. In addition, the growth with A549/ATCC NSCLC was 8.79% (active); in the test on 786-0 renal, 20.9%; with COLO 205 colon, 7.6% (active); in the test with DU-145 prostate, 37.9%; with K-562 leukemia it was 1.53% (active); with MALME-3M melanoma, 65.4%. Further, the growth in the test on MDA-MB-231 breast is 23.8%; with RXF 393 renal it was -0.487% (active); in the test with SF-268 CNS it was 40.7%; in the test on SF-295 CNS, 45.9%; with SF-539 CNS, 30.3%; in the test on UACC-257 melanoma it was 48.1%. Further, the growth is 19.9% in the test with M14 melanoma and 12.9% in the test on HCT-15 colon.

In the case of `NC(CCl)=NCCC[C@H](N)C(=O)O`, the growth was 98.3% in the test with NCI-H23 lung; 99.5% in the test with NCI-H322M lung; 126% in the test with HOP-62 NSCLC; 101% in the test on NCI-H460 lung; 98.3% in the test with HOP-92 NSCLC; 95.4% with NCI-H522 lung. Moreover, the growth with A549/ATCC NSCLC was 97.8%; in the test with 786-0 renal, 106%; in the test with COLO 205 colon, 104%; in the test with DU-145 prostate it was 111%; in the test with K-562 leukemia, 111%; with MALME-3M melanoma, 146%. Also, the growth is 95.8% in the test on MDA-MB-231 breast; 100% with RXF 393 renal; 108% in the test on SF-268 CNS; 81.1% in the test on SF-295 CNS; 103% with SF-539 CNS; 87.6% in the test with UACC-257 melanoma. For the same compound, the results for the growth in the test with M14 melanoma and in the test on HCT-15 colon were 88.9% and 93.7%, respectively.

For `COc1ccc(CCN2C(=O)/C(=C/c3ccc(C4Oc5ccccc5C5CC(c6cccc(OC)c6)=NN54)cc3)SC2=S)cc1` (stereo not given), the growth is 99.8% in the test on NCI-H23 lung; 103% in the test with NCI-H322M lung; 100% with HOP-62 NSCLC; 101% in the test with NCI-H460 lung; 96.2% in the test on HOP-92 NSCLC; 90.3% in the test with NCI-H522 lung. Also, the growth was 103% in the test with A549/ATCC NSCLC; 105% in the test with 786-0 renal; 107% with COLO 205 colon; 101% with DU-145 prostate; 105% with K-562 leukemia; 97.8% in the test on MALME-3M melanoma. In addition, the growth was 101% with MDA-MB-231 breast; 107% with RXF 393 renal; 94.4% with SF-268 CNS; 97.7% in the test with SF-295 CNS; 95.4% in the test on SF-539 CNS; 101% in the test on UACC-257 melanoma. Further, the growth with M14 melanoma was 97.1%; in the test on HCT-15 colon it was 102%.

Regarding `O=Cc1c(OCc2cnnn2CC(=O)Nc2ccc(Br)cc2)ccc2ccccc12`, the growth with NCI-H23 lung is 86.4%; in the test on NCI-H322M lung, 96.1%; in the test with HOP-62 NSCLC, 97.7%; in the test on NCI-H460 lung, 97.3%; in the test with HOP-92 NSCLC, 85.7%; with NCI-H522 lung, 77.2%. Moreover, the growth is 91.6% in the test with A549/ATCC NSCLC; 102% with 786-0 renal; 106% in the test on COLO 205 colon; 96.9% in the test with DU-145 prostate; 91.4% with K-562 leukemia; 88.4% with MALME-3M melanoma. Besides, the growth was 84.4% in the test on MDA-MB-231 breast; 100% with RXF 393 renal; 92.7% in the test on SF-268 CNS; 88.9% with SF-295 CNS; 96.3% in the test with SF-539 CNS; 87% in the test with UACC-257 melanoma. Further, the growth in the test on M14 melanoma was 98.6%; in the test with HCT-15 colon, 80.4%.
